± gives the standard deviation of the averaged measurements.

Drawing on the supplement of paper PMC13094657, this text covers cell viability and kynurenine production for 17 compounds.

In assay [1] the test system is MDA-MB-231. The experiment in a line: cell viability relative to vehicle unstimulated control (fraction); higher = more viable cells. As to conditions: pre-treatment time: 18 h then 24 h IFNg/TNF.
For assay [2], the system named is MDA-MB-231. The experiment in a line: kynurenine production, fold change vs DMSO IFNg/TNF control; higher = more kynurenine produced (less inhibition). The conditions noted are these: pre-treatment time: 18 h then 24 h IFNg/TNF. A digest of the protocol:
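MDA-MB-231 cells (7 × 10^4/well, 96-well plates, seeded 24 h earlier) were pre-treated 18 h with each natural product in 0.1% DMSO, then stimulated 24 h with IFNγ (1 U/ml) and TNF (6.25 ng/ml) at 37°C. Supernatant kynurenine was read at 492 nm after trichloroacetic acid and p-dimethylaminobenzaldehyde treatment, against 0–100 μM standards. Kynurenine production is the fold change over cytokine-stimulated vehicle wells on the same plate, averaged over duplicate plates in the first screening round.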
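For cell viability relative to vehicle unstimulated control in this document: viability of the cells left after supernatant collection, read with Deep Blue dye added for 4 h, as absorbance at 570 nm minus 600 nm.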

Turning to `C[C@H](CC(=O)C[C@@H](C)[C@H]1C[C@H](O)[C@@]2(C)C3=C(C(=O)C[C@]12C)[C@@]1(C)CCC(=O)C(C)(C)[C@@H]1C[C@@H]3O)C(=O)O` [Ganoderic acid A] (compound dose: 10 uM), the cell viability in the assay on MDA-MB-231 [1] came to 0.889 ± 0.073. The kynurenine production in the assay on MDA-MB-231 [2] came to 0.857 ± 0.073.

As to `CC(=O)OCC1=C[C@H]2[C@@H]3C(C)(C)[C@]3(OC(C)=O)[C@H](OC(C)=O)[C@@H](C)[C@]2(O)[C@@H]2C=C(C)C(=O)[C@@]2(O)C1` [Phorbol 12,13,20-triacetate] (compound dose: 10 uM), the cell viability with MDA-MB-231 [1] stood at 0.868 ± 0.26. The kynurenine production in the assay on MDA-MB-231 [2] is 0.8 ± 0.1.

For `COC(=O)C[C@](O)(CCCC(C)(C)O)C(=O)O[C@@H]1C(OC)=C[C@]23CCCN2CCc2cc4c(cc2[C@H]13)OCO4` [Homoharringtonine] (compound dose: 10 uM), in the assay on MDA-MB-231 [1], the cell viability was 0.382. Besides, the kynurenine production in the assay on MDA-MB-231 [2] came out at 0.125 ± 0.08.

On to `CC1=CCC2CC1C2(C)C` (stereo not drawn) [(-)-α-Pinene] (compound dose: 10 uM), for which the cell viability in the assay on MDA-MB-231 [1] was found to be 1.01 ± 0.035. Besides, the kynurenine production in the assay on MDA-MB-231 [2] was found to be 1.21 ± 0.14.

With `C[C@@H]1[C@H]2[C@H](O[C@@H]3O[C@H](CO)[C@@H](O)[C@H](O)[C@H]3O)OC=C(C(=O)O)[C@H]2C[C@@H]1O` [Loganic acid] (compound dose: 10 uM), the cell viability with MDA-MB-231 [1] came out at 0.999 ± 0.016. For the same compound, the kynurenine production with MDA-MB-231 [2] is 1.01 ± 0.16.

Turning to `CC(C)=CCC[C@](C)(O[C@@H]1O[C@H](CO)[C@@H](O)[C@H](O)[C@H]1O)[C@H]1CC[C@]2(C)[C@@H]1[C@H](O)C[C@@H]1[C@@]3(C)CC[C@H](O[C@@H]4O[C@H](CO)[C@@H](O)[C@H](O)[C@H]4O)C(C)(C)[C@@H]3CC[C@]12C` [Ginsenoside F2] (compound dose: 10 uM), the cell viability in the assay on MDA-MB-231 [1] was 0.992 ± 0.033. Moreover, the kynurenine production with MDA-MB-231 [2] amounted to 0.818 ± 0.12.

Consider `O[C@H]1[C@H]2c3cc4c(cc3CN3CCC(=C[C@@H]1O)[C@H]23)OCO4` [Lycorine chloride] (compound dose: 10 uM), for which the cell viability in the assay on MDA-MB-231 [1] worked out at 0.582 ± 0.056. In the assay on MDA-MB-231 [2], the kynurenine production is 0.184 ± 0.072.

On to `C[C@H]1[C@H](C)CC[C@]2(C(=O)O)CC[C@]3(C)C(=CC[C@@H]4[C@@]5(C)C[C@@H](O)[C@H](O)C(C)(C)[C@@H]5CC[C@]43C)[C@H]12` [Corosolic acid] (compound dose: 10 uM), for which, in the assay with MDA-MB-231 [1], the cell viability was 1.07 ± 0.16. In addition, the kynurenine production in the assay with MDA-MB-231 [2] was 1.19 ± 0.13.

As to `C[C@]12C[C@@H](O)[C@@H]3C[C@@]1(O[C@@H]1O[C@H](CO)[C@@H](O)[C@H](O)[C@H]1O)[C@@]3(COC(=O)c1ccccc1)C(=O)O2` [Albiflorin] (compound dose: 10 uM), the cell viability in the assay with MDA-MB-231 [1] was 0.963 ± 0.031. Besides, the kynurenine production in the assay on MDA-MB-231 [2] is 0.908 ± 0.031.

In the case of `C[C@@H]1CC[C@]2(C(=O)O[C@@H]3O[C@H](CO)[C@@H](O)[C@H](O)[C@H]3O)CC[C@]3(C)C(=CC[C@@H]4[C@@]5(C)CC[C@H](O[C@@H]6OC[C@H](O)[C@H](O)[C@H]6O)C(C)(C)[C@@H]5CC[C@]43C)[C@@H]2[C@]1(C)O` [Ziyuglycoside I] (compound dose: 10 uM), the cell viability in the assay with MDA-MB-231 [1] amounted to 0.947 ± 0.068. Besides, the kynurenine production in the assay with MDA-MB-231 [2] came out at 0.804 ± 0.19.

Consider `C=C1C(=O)O[C@H]2C[C@@H](C)[C@@H]3[C@@H](OC(C)=O)C[C@H](O)[C@@]3(C)[C@@H](OC(C)=O)[C@H]12` [Britannin] (compound dose: 10 uM), for which the cell viability with MDA-MB-231 [1] stood at 1.01 ± 0.043. Also, the kynurenine production in the assay on MDA-MB-231 [2] was determined as 0.268 ± 0.075.

Regarding `C[C@@H]1C[C@@H]([C@@H](O)C(C)(C)O)O[C@H]2C[C@@]3(C)C(=C12)C[C@H](O)[C@H]1[C@@]2(C)CCC(=O)C(C)(C)[C@@H]2CC[C@@]13C` [Alisol F] (compound dose: 10 uM), in the assay with MDA-MB-231 [1], the cell viability worked out at 0.991 ± 0.032. The kynurenine production with MDA-MB-231 [2] stood at 0.848 ± 0.048.

With `C=C1[C@H](OC(=O)C(C)C)[C@@H](O)[C@@H](OC(=O)c2cccnc2)C(C)(C)/C=C/[C@H](C)[C@H](OC(C)=O)[C@@]2(O)C[C@@](C)(OC(C)=O)[C@H](OC(=O)c3ccccc3)[C@@H]2[C@H]1OC(C)=O` [Jatrophane 3] (compound dose: 10 uM), the cell viability with MDA-MB-231 [1] was 1.04 ± 0.056. Moreover, the kynurenine production in the assay on MDA-MB-231 [2] came to 0.82 ± 0.18.

For the compound `CC(=O)O[C@@]1(C)C[C@@H](O)[C@]2(O)C=CO[C@@H](O[C@@H]3O[C@H](CO)[C@@H](O)[C@H](O)[C@H]3O)[C@@H]21` [8-O-Acetylharpagide] (compound dose: 10 uM), the cell viability with MDA-MB-231 [1] was 0.9 ± 0.067. In addition, the kynurenine production in the assay with MDA-MB-231 [2] is 0.906 ± 0.076.

As to `C=C1CC[C@@H]2[C@](C)(COC(=O)CCC(=O)O)[C@H](OC(=O)CCC(=O)O)CC[C@@]2(C)[C@@H]1/C=C/C1=CCOC1=O` [Kalii Dehydrographolidi Succinas] (compound dose: 2 uM), in the assay with MDA-MB-231 [1], the cell viability is 1.08 ± 0.13. Besides, the kynurenine production in the assay with MDA-MB-231 [2] was found to be 1.2675 ± 0.00049.

Turning to `COC(=O)[C@@H]1C[C@@]23C4=C(CC[C@@H]5CN6C[C@@H](C)[C@@H](C[C@@H](OC(C)=O)[C@@]52COC(C)=O)[C@]63O)CC[C@@H]41` [Yuzurimine] (compound dose: 10 uM), the cell viability in the assay with MDA-MB-231 [1] worked out at 1.04 ± 0.029. In addition, the kynurenine production in the assay on MDA-MB-231 [2] is 0.756 ± 0.07.

`O=C(OCC1=C[C@@H](O)[C@@H]2C=CO[C@@H](O[C@@H]3O[C@H](CO)[C@@H](O)[C@H](O)[C@H]3O)[C@H]12)c1ccc(O)cc1` [Agnuside] (compound dose: 10 uM): the cell viability in the assay on MDA-MB-231 [1] turned out to be 1.08 ± 0.039. Moreover, the kynurenine production in the assay with MDA-MB-231 [2] amounted to 0.864 ± 0.17.
